Assay outcomes from PubChem BioAssay.
Nrf2 activator: qHTS of Nrf2 Activators; AREc32 ARE-luciferase reporter (MCF7-derived line), luminescence, 24 h; Potency, µM (highest dose often 46.1 µM), most hits filed as activators; actives 0.31% (n = 410,000); further: nearly all actives have a fitted effect of over 65% in size
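AREc32 cells carrying an ARE-driven firefly luciferase reporter were seeded at 1000 cells/well in OPTI-MEM with 5% FBS, then exposed to compound for 24 hr at 37 deg C. Luminescence was read with Steady-Glo after 30 min at RT.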
IL-2 act: qHTS of IL-2 Activators. IL-2 activation reporter assay, cell-based qHTS; stimulated with anti-CD3/CD4/CD28 beads; in transgenic mouse T cells. activation, % (series mostly up to about 46 µM). actives 0.065% (n = 360,000). AID 652025, 2013; in the data active means activation above about 50%; inconclusive means mostly about 30% to 49%
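Quantitative HTS in unstimulated transgenic mouse T cells, with memory T cells as non-tolerant control and PMA/ionomycin as tolerance-bypass control. Compound pretreatment lasted 60 minutes before 18 h bead stimulation; EGFP/DsRed fluorescence read.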
BRCA1 expr act: qHTS Assay to Identify Small Molecule Activators of BRCA1 Expression; actives 1.1% (n = 380,000); Potency, µM (titrated, usually from 46.1 µM), hits mostly activators; MCF7-BRCA1-FFLuc reporter, luminescence, 48 h; response scale: scaled: vehicle 0%, 10 µM genistein 100%; further: nearly all actives have a fitted effect of over 80% in size
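MCF7-BRCA1-FFLuc cells, 2000/well in phenol-red-free MEM, attached 2 h then treated 48 h at 37 C. Luciferase luminescence read 15 min after reagent; normalized to genistein maximum activation (10microM) and DMSO, concentration-response fitted.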
ELG1 DNA repair: qHTS screen for small molecules that inhibit ELG1-dependent DNA repair in human embryonic kidney (HEK293T) cells expressing luciferase-tagged ELG1; HEK293T ELG1-luciferase reporter, luminescence, 16 h; DNA damage induced by 5-fluorouridine; Potency, µM (series often up to 46.1 µM), usual class: inhibitors; actives 2.3% (n = 330,000); further: nearly all actives have a fitted effect of over 55% in size
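Overnight (16 hr) co-exposure of 2,000 cells/well to 5-fluorouridine and compound at 37 °C preceded detection. Luciferase was quantified via ONE-Glo luminescence; loss of signal denotes inhibition.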
Hits are given with their value; n = inactive; u = inconclusive; x = not tested or not shown. Most compounds without a hit are left out; they make up all but 3.1% or so of the library. Unless noted, the call rests on the fitted dose curve; in most records, active means well fitted curve in the direction sought with a large enough effect; inconclusive means small, poorly fitted or top-dose-only effect, or another doubt; inactive means no such curve, though single readings can be large; an effect the other way counts as inactive or inconclusive.

SMILES | Nrf2 activator | IL-2 act | BRCA1 expr act | ELG1 DNA repair
Cc1ccc(S(=O)(=O)C2(C(=O)N3CCN(c4cc(C)ccc4C)CC3)CC2)cc1 | n | n | n | 26µM
CC(=O)Nc1c(C)nn(-c2ccccc2)c1N1CCC(C(=O)NCc2cccc(F)c2)CC1 | n | x | x | x
O=C(Cc1ccc(NC(=O)N2CCCCc3ccccc32)cc1)Nc1ccccc1Br | n | x | n | x
N#CC(C(=O)OC1CCCCC1)c1nc2ccccc2nc1N1CCOCC1 (stereo unspecified) | n | 70 | n | u
CSc1ccccc1NC(=O)c1cc(-c2ccc3c(c2)OCO3)on1 | n | n | n | u
CCc1ccc(C2CC(=O)Oc3c2c(=O)n(C)c2ccccc32)cc1 (stereo unspecified) | n | x | x | x
CCOC(=O)C1(Cc2ccccc2)CCCN(C(=O)C=C(C)C)C1 (stereo unspecified) | n | n | u | u
O=C(Cn1c(=O)oc2ccccc21)NCc1ccccc1Cl | n | x | x | x
CC(C(=O)NC1CCCC1)N(C(=O)Cn1nnc(-c2ccc(F)cc2)n1)c1ccccc1F (stereo unspecified) | n | n | n | 16µM
CCOc1cccc(C(=O)Nc2c(C(=O)c3ccc(OC)cc3)oc3ccccc23)c1 | n | x | x | x
Cc1cc(C)c(-n2c(SCCS(=O)(=O)c3ccc(F)cc3)n[nH]c2=O)c(C)c1 | 8.9µM | n | n | n
O=C(Nc1ccccc1)N1CC=C(c2ccc(F)cc2)CC1 | n | n | 4µM | u
COc1ccc(OCCCCn2c(C3CC(=O)N(c4cccc(Cl)c4)C3)nc3ccccc32)cc1 (stereo unspecified) | n | x | x | x
O=C(c1ccc(S(=O)(=O)Cc2cc(F)ccc2F)c([N+](=O)[O-])c1)N1CCCC1 | 8.9µM | n | n | n
Cc1cccc2cc(CN(CC3CCCO3)C(=O)NC3CCCCC3)c(=O)[nH]c12 (stereo unspecified) | n | n | n | u
N#Cc1cc(NC(=O)c2ccc(F)cc2)c(=O)n2c1[nH]c1ccccc12 | x | x | x | 6.5µM
COc1ccc(-c2nc(N)ncc2-c2ccccc2)c(O)c1 | n | n | n | n
Cc1ccc(-c2cc3c(N4CCN(c5cc(C)ccc5C)CC4)nccn3n2)cc1 | n | x | n | x
O=C1COc2ccc(C(=O)COC(=O)c3ccco3)cc2N1 | n | n | n | n
O=C(CN1N=C(c2ccc(Cl)cc2)CCC1=O)NCc1ccc(F)cc1 | n | x | x | x
Cc1cc(C)n(-c2ccc(C(=O)Nc3cccc([N+](=O)[O-])c3)cc2)n1 | n | n | n | u
O=C(CCN1C(=O)/C(=C\c2ccccc2Cl)SC1=S)N1CCN(c2ccccc2)CC1 | n | n | n | n
Cc1cccc2nc(CSc3nc4ccccc4[nH]3)cn12 | n | n | u | u
O=C(CN1CCN(c2ccccn2)CC1)Nc1ccc([N+](=O)[O-])cc1C(=O)Nc1ccccc1F | n | n | n | 12µM
COc1ccc(C(=O)OCC(=O)c2ccc[nH]2)c(OC)c1 | n | n | 8.9µM | u
SMILES | Nrf2 activator | IL-2 act | BRCA1 expr act | ELG1 DNA repair
C=CCn1c(=O)/c(=C/c2ccsc2)s/c1=C(\C#N)C(=O)NCCN1CCOCC1 | n | 60 | n | x
O=C(CSc1nccn1Cc1ccccc1)Nc1ccc2c(c1)OCO2 | n | x | x | x
Cc1nc2nc(-c3ccco3)[nH]n2c(=O)c1C | 11µM | n | n | n
Cc1cc(S(=O)(=O)c2ccc(Cl)cc2)nc(S(=O)(=O)c2ccc(Cl)cc2)c1C#N | u | n | n | x
Cc1ccc(-c2nc(NC(=O)c3nn(C)cc3[N+](=O)[O-])sc2C)cc1 | n | n | n | 16µM
CCn1c(CNC(=O)c2ccc(OC)cc2)nnc1SCC(=O)Nc1ccc(C)cc1 | n | x | n | x
Cc1cc(Cl)c(S(=O)(=O)N2CCCC2)cc1OCC(=O)NC1CCCCC1 | n | n | n | 13µM
N#CC1=C(SCC(=O)c2ccc(Br)cc2)NC2=C(C(=O)CCC2)C1c1ccco1 (stereo unspecified) | n | n | n | 13µM
CCOC(=O)c1ccc(NC(=O)CSc2nc3c(c(=O)n2C)SC(C)C3)cc1 (stereo unspecified) | n | n | n | 21µM
Cc1ccc(S(=O)(=O)C2(C(=O)N3CCCCCC3)CC2)cc1 | n | n | n | u
Cc1cc(C)c(NC(=O)c2c(C)oc3c2C2=NCCN2C=N3)c(C)c1 | n | x | n | x
COc1ccc(CCN=C(N)NS(=O)(=O)c2ccc(F)cc2)cc1 | n | n | n | 18µM
CCCOCc1ccc(O)c2ncccc12 | n | n | n | 7.3µM
COc1ccc(Nc2nc(C)nc3c2nnn3Cc2ccccc2)cc1OC | n | n | n | 9.2µM
